In the supplement of paper PMC6555819:

Legend:
Experiment in all cases: PBM binding z-score (relative to random genomic background probes); higher = stronger binding; sequences stand for … in GC…GCGATTGACAGCGTAGAATGAAGG
[1] = tested on: FXR:RXRa (NR concentration 270 nM, RXRa partner concentration 90 nM)
In short: (§1)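 Probes were double-stranded and carried 34-nt variable regions with direct-repeat seeds, single-nucleotide variants, half-site ablations and random human genomic background sequences, printed on custom Agilent 4×180K protein-binding microarrays. Arrays were incubated 1 h with ligand-free nuclear receptor dimers in PBS pH 7.4, 2% milk, 0.02% Triton X-100, 1 mM DTT, 0.2 mg/mL BSA and 0.4 mg/ml salmon testes DNA. Antibodies against each partner (one per run) detected binding, and scanned fluorescence was regression-normalized. Binding z-scores use the random background probes as reference.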

[2] = tested on: LXRa:RXRa (NR concentration 270 nM, RXRa partner concentration 90 nM)
In short: as §1

[3] = tested on: LXRa homodimer (NR concentration 270 nM)
In short: as §1

[4] = tested on: LXRb:RXRa (NR concentration 270 nM, RXRa partner concentration 90 nM)
In short: as §1

[5] = tested on: LXRb homodimer (NR concentration 270 nM)
In short: as §1

[6] = tested on: PPARg:RXRa (NR concentration 180 nM, RXRa partner concentration 90 nM)
In short: as §1

[7] = tested on: PPARg:RXRa 270nM:90nM, anti-RXR (NR concentration 270 nM, RXRa partner concentration 90 nM)
In short: as §1

[8] = tested on: PPARg:RXRa 30nM:10nM, anti-RXR (NR concentration 30 nM, RXRa partner concentration 10 nM)
In short: as §1

[9] = tested on: PPARg:RXRa 90nM:30nM, anti-RXR (NR concentration 90 nM, RXRa partner concentration 30 nM)
In short: as §1

[10] = tested on: PPARg:RXRa DBDmut IVT, anti-RXR (DBD mutation: RXRa K156A/R161A, NR concentration 270 nM, RXRa partner concentration 90 nM)
In short: as §1

[11] = tested on: PPARg:RXRa IVT, anti-PPARg (NR concentration 270 nM, RXRa partner concentration 90 nM)
In short: as §1

[12] = tested on: PPARg DBDmut:RXRa IVT, anti-PPARg (DBD mutation: PPARg1 K132A/R137A, NR concentration 270 nM, RXRa partner concentration 90 nM)
In short: as §1

[13] = tested on: PPARg DBDmut IVT, anti-PPARg (DBD mutation: PPARg1 K132A/R137A, NR concentration 270 nM)
In short: as §1

[14] = tested on: PPARg homodimer (NR concentration 180 nM)
In short: as §1

[15] = tested on: PXR:RXRa (NR concentration 270 nM, RXRa partner concentration 90 nM)
In short: as §1

[16] = tested on: PXR homodimer (NR concentration 270 nM)
In short: as §1

[17] = tested on: RARa:RXR (NR concentration 270 nM, RXRa partner concentration 90 nM)
In short: as §1

[18] = tested on: RARa homodimer (NR concentration 270 nM)
In short: as §1

[19] = tested on: RARb:RXRa (NR concentration 270 nM, RXRa partner concentration 90 nM)
In short: as §1

CCTAGTAGGTTATGGGGCATTCAGGCAACGGTGA
PBM binding z-score [1]: 0.561 | PBM binding z-score [2]: 0.515 | PBM binding z-score [3]: -0.0293 | PBM binding z-score [4]: 0.689 | PBM binding z-score [5]: -0.176 | PBM binding z-score [6]: 5.47 | PBM binding z-score [7]: 5.67 | PBM binding z-score [8]: 4.4 | PBM binding z-score [9]: 6.07 | PBM binding z-score [10]: 4.52 | PBM binding z-score [11]: 5.34 | PBM binding z-score [12]: 0.403 | PBM binding z-score [13]: -0.728 | PBM binding z-score [14]: 1.28 | PBM binding z-score [15]: 0.0613 | PBM binding z-score [16]: 0.02 | PBM binding z-score [17]: 0.431 | PBM binding z-score [18]: 0.456 | PBM binding z-score [19]: 1.13

CCTAGCAGGCCACGGTCACTCAAGCATTTCGCTT
PBM binding z-score [1]: 0.26 | PBM binding z-score [2]: 0.128 | PBM binding z-score [3]: -0.0188 | PBM binding z-score [4]: 0.0634 | PBM binding z-score [5]: -0.369 | PBM binding z-score [6]: 0.0164 | PBM binding z-score [7]: 0.322 | PBM binding z-score [8]: -0.777 | PBM binding z-score [9]: -0.122 | PBM binding z-score [10]: 2.28 | PBM binding z-score [11]: 1.83 | PBM binding z-score [12]: -0.92 | PBM binding z-score [13]: -1.29 | PBM binding z-score [14]: 0.115 | PBM binding z-score [15]: -0.147 | PBM binding z-score [16]: -0.385 | PBM binding z-score [17]: 0.307 | PBM binding z-score [18]: -0.0441 | PBM binding z-score [19]: 1.95

CCTACTGGGCCAAAGGTCATTGACTCCAATGCTC
PBM binding z-score [1]: 5.27 | PBM binding z-score [2]: 5.54 | PBM binding z-score [3]: 4.65 | PBM binding z-score [4]: 5.25 | PBM binding z-score [5]: 0.543 | PBM binding z-score [6]: 12.1 | PBM binding z-score [7]: 10.3 | PBM binding z-score [8]: 10.7 | PBM binding z-score [9]: 11.4 | PBM binding z-score [10]: 5.27 | PBM binding z-score [11]: 7.13 | PBM binding z-score [12]: 0.277 | PBM binding z-score [13]: 0.152 | PBM binding z-score [14]: 2.5 | PBM binding z-score [15]: 5.52 | PBM binding z-score [16]: 1.32 | PBM binding z-score [17]: 6.16 | PBM binding z-score [18]: 0.485 | PBM binding z-score [19]: 4.53

CGTCCAACGTCAGCAGGTCAGTGAAAGCGACGTG
PBM binding z-score [1]: -0.27 | PBM binding z-score [2]: -0.136 | PBM binding z-score [3]: -0.366 | PBM binding z-score [4]: -0.0519 | PBM binding z-score [5]: -0.788 | PBM binding z-score [6]: -0.188 | PBM binding z-score [7]: -0.476 | PBM binding z-score [8]: -0.755 | PBM binding z-score [9]: -0.842 | PBM binding z-score [10]: 0.148 | PBM binding z-score [11]: 0.161 | PBM binding z-score [12]: -0.345 | PBM binding z-score [13]: -1.13 | PBM binding z-score [14]: -0.114 | PBM binding z-score [15]: 0.174 | PBM binding z-score [16]: -0.448 | PBM binding z-score [17]: 0.556 | PBM binding z-score [18]: -0.438 | PBM binding z-score [19]: 1.82

TAGCCTAAGTCATGGGCCAGTATACCACGCGAAC
PBM binding z-score [1]: -0.178 | PBM binding z-score [2]: -0.0929 | PBM binding z-score [3]: -0.218 | PBM binding z-score [4]: -0.0253 | PBM binding z-score [5]: -0.797 | PBM binding z-score [6]: 0.437 | PBM binding z-score [7]: 0.385 | PBM binding z-score [8]: -0.251 | PBM binding z-score [9]: 0.254 | PBM binding z-score [10]: -0.872 | PBM binding z-score [11]: -0.144 | PBM binding z-score [12]: -0.174 | PBM binding z-score [13]: -0.856 | PBM binding z-score [14]: -0.397 | PBM binding z-score [15]: -0.259 | PBM binding z-score [16]: -0.135 | PBM binding z-score [17]: 0.041 | PBM binding z-score [18]: -0.286 | PBM binding z-score [19]: 0.0943

AATTCAGGGTCACTAGGCCAGAGTAGGTACGAAT
PBM binding z-score [1]: 6.96 | PBM binding z-score [2]: 6.2 | PBM binding z-score [3]: 1.95 | PBM binding z-score [4]: 4.99 | PBM binding z-score [5]: 1.68 | PBM binding z-score [6]: 9.15 | PBM binding z-score [7]: 7.59 | PBM binding z-score [8]: 4.55 | PBM binding z-score [9]: 6.76 | PBM binding z-score [10]: 4.91 | PBM binding z-score [11]: 6.4 | PBM binding z-score [12]: 5.15 | PBM binding z-score [13]: 2.77 | PBM binding z-score [14]: 4.18 | PBM binding z-score [15]: 4.19 | PBM binding z-score [16]: 0.429 | PBM binding z-score [17]: 5.62 | PBM binding z-score [18]: 1.32 | PBM binding z-score [19]: 4.89

CAAACTAGGTCAAAGGTCAAAATCGAGCCAACCA
PBM binding z-score [1]: 8.54 | PBM binding z-score [2]: 7.06 | PBM binding z-score [3]: 4.95 | PBM binding z-score [4]: 7.22 | PBM binding z-score [5]: 3.3 | PBM binding z-score [6]: 13.4 | PBM binding z-score [7]: 11.8 | PBM binding z-score [8]: 13.7 | PBM binding z-score [9]: 14.5 | PBM binding z-score [10]: 8.4 | PBM binding z-score [11]: 9.49 | PBM binding z-score [12]: 5.76 | PBM binding z-score [13]: 3.58 | PBM binding z-score [14]: 5.14 | PBM binding z-score [15]: 6.99 | PBM binding z-score [16]: 1.48 | PBM binding z-score [17]: 8.9 | PBM binding z-score [18]: 2.19 | PBM binding z-score [19]: 5.94

CCTACTGGGGCAAAGGTCATTGATTCCAATGCTC
PBM binding z-score [1]: 4.69 | PBM binding z-score [2]: 5.21 | PBM binding z-score [3]: 2.93 | PBM binding z-score [4]: 4.78 | PBM binding z-score [5]: 0.406 | PBM binding z-score [6]: 12 | PBM binding z-score [7]: 10 | PBM binding z-score [8]: 9.73 | PBM binding z-score [9]: 11.1 | PBM binding z-score [10]: 6.11 | PBM binding z-score [11]: 7.2 | PBM binding z-score [12]: 0.312 | PBM binding z-score [13]: -0.624 | PBM binding z-score [14]: 2.42 | PBM binding z-score [15]: 5.6 | PBM binding z-score [16]: 0.979 | PBM binding z-score [17]: 6.37 | PBM binding z-score [18]: 0.341 | PBM binding z-score [19]: 4.66
